Most compounds without a hit are left out; they make up all but 1.4% or so of the library.
Wee1 degr inh = blocks degradation of human Wee1 kinase. P30291. HeLa Luc-Wee1K328M stability, luciferase luminescence; 100% = proteasome inhibitor MG132 effect. reporter increase, % at 5 µM. 1.2% of 220,000 active;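 active = activation above the mean of all tested compounds plus 3 SD, set per screening run, cut at about 8.8% in these data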;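 note: cells exposed to compound for 20 h before luminescence read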
Target sequence (P30291 whole entry K328M): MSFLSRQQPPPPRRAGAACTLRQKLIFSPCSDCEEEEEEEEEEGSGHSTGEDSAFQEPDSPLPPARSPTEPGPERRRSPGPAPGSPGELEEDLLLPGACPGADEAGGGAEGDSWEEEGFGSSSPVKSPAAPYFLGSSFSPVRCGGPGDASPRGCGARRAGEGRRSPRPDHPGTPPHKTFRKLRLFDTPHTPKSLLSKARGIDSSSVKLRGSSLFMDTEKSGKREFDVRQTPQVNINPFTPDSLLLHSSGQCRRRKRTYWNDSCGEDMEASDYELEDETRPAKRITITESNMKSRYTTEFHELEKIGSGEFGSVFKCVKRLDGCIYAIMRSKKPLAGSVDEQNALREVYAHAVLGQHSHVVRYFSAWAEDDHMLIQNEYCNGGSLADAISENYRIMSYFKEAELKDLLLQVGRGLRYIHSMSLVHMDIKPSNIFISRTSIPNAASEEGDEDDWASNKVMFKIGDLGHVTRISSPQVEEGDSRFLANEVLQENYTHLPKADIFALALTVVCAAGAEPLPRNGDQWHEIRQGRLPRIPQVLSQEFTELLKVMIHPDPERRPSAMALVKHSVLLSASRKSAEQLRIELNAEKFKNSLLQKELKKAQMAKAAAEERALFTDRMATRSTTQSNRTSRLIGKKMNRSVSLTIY
HSV augment = increases HSV replication in cells. HSV replication augmentation in cells, fold increase. maximum fold increase. 0.005% of 220,000 active; in the data active = maximum fold increase above about 1.5; tested in PC3 cells
V-ATPase pHluor = alters yeast V-ATPase proton transport. S. cerevisiae, pHLuorin cytosolic pH fluorescence. response, % at 10 µM. 0.37% of 350,000 active. AID 504577; in the data active = response mostly above about 7.3%, no sharp cut-off; inactive = mostly below about 5.4%; note: actives read high
TNF necrop inh = blocks TNF-alpha induced death of Jurkat FADD-/- cells; Jurkat FADD-/- TNF necroptosis rescue, ATP luminescence, 24 h; 0 = TNF only, 100 = no-TNF cells; activation (protection from cell death), % at 10 µM; 0.068% of 220,000 active;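 active = activation, meaning protection from cell death, of at least 50% relative to plate controls; inactive = activation below 50%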;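 note: necroptosis triggered by 40 ng/mL TNF-alpha added together with compound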
L929 necroptosis = blocks zVAD induced death of L929 cells; L929 zVAD necroptosis rescue, ATP luminescence, 24 h; with zVAD 60 µM; viability rescue, % at 10 µM; 0.38% of 220,000 active; AID 1377;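 active = activation, scaled between plate controls, above about 75%, limit read from the data; inactive = activation under that limit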
Numbers stand for hits; n = inactive; u = inconclusive; x = no result shown.

SMILES | Wee1 degr inh | HSV augment | V-ATPase pHluor | TNF necrop inh | L929 necroptosis
O=C(CN1CCN(S(=O)(=O)c2cccc(F)c2)CC1)NCC1(N2CCOCC2)CCCCC1 | x | x | n | x | x
O=C(CCSc1ccccc1)NC1CCCCCC1 | n | n | n | n | n
COc1ccccc1N(CC(=O)NC1CCCCC1)S(=O)(=O)c1cccs1 | 9.9 | n | n | n | n
COc1ccc(C(=O)CN2C(=O)c3ccccc3C2=O)c(OC)c1C | n | n | 19 | n | n
CCN1C(=O)/C(=C\c2cccn2-c2ccc([N+](=O)[O-])cc2)N(CC)C1=S | 9.5 | n | n | n | n
CCOC(=O)N1CCN(C(=O)CCC(=O)c2ccc(OCC)cc2)CC1 | x | x | n | x | x
O=C(CCS(=O)(=O)c1ccc(F)cc1)Nc1nnc(-c2ccc(F)cc2)o1 | x | x | n | x | x
NNC(=O)c1ccc(COc2ccc3c(c2)CCC3)cc1 | n | n | n | n | n
CCN1CCN(C(=S)Nc2ccc([N+](=O)[O-])cc2)CC1 | n | n | n | n | n
Nc1[nH]c(N=NC(=O)c2ccccc2)c2ccccc12 | 10 | n | n | n | n
CN(C)CC(CCC(CN(C)C)C(=O)c1ccccc1)C(=O)c1ccccc1 (stereo not drawn) | 11.2 | n | n | n | n
CCOC(=O)c1cnc(SC)nc1N | n | n | n | n | n
CN(C)c1ccc(C(=O)/C=C/c2ccco2)cc1 | 9.4 | u | n | n | n
CC(C)Cn1c(=O)c(C(=O)NCc2ccccn2)c(O)c2ccccc21 | 12.0 | n | n | n | n
CC(C)c1ccc(/C=C2\SC(N3CCOCC3)=NC2=O)cc1 | 9.2 | n | n | n | n
COc1ccc(CCNC(=O)CCc2nc3ccccc3[nH]2)cc1OC | n | n | 14 | n | n
CCn1c(COc2ccccc2OC)nnc1SCC#N | 10.4 | n | n | n | n
O=C(Nc1ccc2oc(-c3cccnc3)nc2c1)c1ccc(Br)o1 | n | n | n | n | n
CCOc1ccc(CCNC(=O)CCc2nc3ccccc3[nH]2)cc1OCC | n | n | n | n | n
CC1CCN(CC(=O)NC(=O)NCc2ccccc2)CC1 | n | n | n | n | n
CCCCN1C(=O)NC(NC(=O)C2CC2)(C(F)(F)F)C1=O (stereo not drawn) | n | n | n | n | n
COc1ccc(OC)c(S(=O)(=O)Nc2ccc(Oc3ccccc3)cc2)c1 | n | n | 13 | n | n
CC1=NN(c2ccccc2)C(=O)/C1=C\C=C\c1ccccc1 | n | n | n | n | n
COC(=O)/C(=N/Nc1ccccc1OC)N1CCCc2ccccc21 | n | n | n | n | n
CC(C)CN1CCN(Cc2ccc(Oc3ncccn3)cc2)CC1CCO (stereo not drawn) | n | n | n | n | n
SMILES | Wee1 degr inh | HSV augment | V-ATPase pHluor | TNF necrop inh | L929 necroptosis
CCOc1ccc(NS(=O)(=O)c2cc(OC)ccc2OC)cc1 | n | n | n | n | n
COC(=O)c1cc(=O)c2c(C)nc(C(Cl)(Cl)Cl)nc2[nH]1 | 10.2 | n | n | n | n
Cc1c(C)c2ccc(OC(C)C(=O)N3CC[C@@]4(O)CCCC[C@H]4C3)cc2oc1=O (stereo partly drawn) | x | x | n | x | x
O=C1/C(=C/N(C(=O)c2ccco2)c2ccc(Cl)cc2)Sc2ccccc21 | 9.4 | n | n | n | n
O=C(/C=C/c1ccc(F)cc1)Nc1cc(S(=O)(=O)N2CCOCC2)ccc1N1CCCC1 | n | n | n | n | n
O=C(O)CSCCOc1ccc(OCCSCC(=O)O)cc1 | 10 | n | n | n | n
COc1cccc(NC(=O)C2CCN(S(=O)(=O)c3ccc4c(c3)N(C(C)=O)CCO4)CC2)c1 | x | x | n | x | x
O=C(COc1ccc([N+](=O)[O-])cc1)NCc1cccnc1 | 9.2 | n | n | n | n
C(=C\c1ccncc1)/c1ccccc1 | n | n | 17.9 | n | n
O=c1c(-c2n[nH]c(=S)o2)cccn1Cc1ccccc1 | n | n | n | n | n
CC(C)CC(=O)N=Nc1c(O)[nH]c2ccccc12 | n | n | n | n | n
COc1ccc(C(=O)O)cc1S(=O)(=O)NC(C)C12CC3CC(CC(C3)C1)C2 (stereo not drawn) | x | x | n | x | x
COc1ccc(-n2c(Cc3cccn3C)nnc2SCC(=O)N2CCOCC2)cc1 | 13 | n | n | n | n
CCNc1nc(NCC)nc(N(CC)C(N)=S)n1 | n | n | n | n | n
O=C(/C=C/c1ccccc1)C1C(=O)c2ccccc2C1=O | 10 | n | n | n | n

Source: PubChem
